Experimental data taken from ChEMBL document CHEMBL2218924, “A broad activity screen in support of a chemogenomic map for kinase signalling research and drug discovery” (Biochem J, 2013).

Assays:
[1] = biological target: T1, Serine/threonine-protein kinase 17A (Homo sapiens) (UniProt Q9UEE5); settings: at 10 µM
T1 sequence (whole entry): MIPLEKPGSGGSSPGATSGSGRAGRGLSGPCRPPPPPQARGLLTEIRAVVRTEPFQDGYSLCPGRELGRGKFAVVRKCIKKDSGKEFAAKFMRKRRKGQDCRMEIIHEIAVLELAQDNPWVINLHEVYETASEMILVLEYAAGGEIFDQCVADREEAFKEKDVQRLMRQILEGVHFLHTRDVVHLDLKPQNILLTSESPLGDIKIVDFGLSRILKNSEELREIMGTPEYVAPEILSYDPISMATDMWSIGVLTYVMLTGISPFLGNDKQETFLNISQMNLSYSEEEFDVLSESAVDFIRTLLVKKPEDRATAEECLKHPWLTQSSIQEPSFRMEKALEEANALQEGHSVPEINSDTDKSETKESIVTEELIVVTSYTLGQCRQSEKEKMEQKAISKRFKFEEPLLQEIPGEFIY

[2] = biological target: T2, Dual specificity tyrosine-phosphorylation-regulated kinase 2 (Homo sapiens) (UniProt Q92630); settings: at 1 µM
T2 sequence (whole entry): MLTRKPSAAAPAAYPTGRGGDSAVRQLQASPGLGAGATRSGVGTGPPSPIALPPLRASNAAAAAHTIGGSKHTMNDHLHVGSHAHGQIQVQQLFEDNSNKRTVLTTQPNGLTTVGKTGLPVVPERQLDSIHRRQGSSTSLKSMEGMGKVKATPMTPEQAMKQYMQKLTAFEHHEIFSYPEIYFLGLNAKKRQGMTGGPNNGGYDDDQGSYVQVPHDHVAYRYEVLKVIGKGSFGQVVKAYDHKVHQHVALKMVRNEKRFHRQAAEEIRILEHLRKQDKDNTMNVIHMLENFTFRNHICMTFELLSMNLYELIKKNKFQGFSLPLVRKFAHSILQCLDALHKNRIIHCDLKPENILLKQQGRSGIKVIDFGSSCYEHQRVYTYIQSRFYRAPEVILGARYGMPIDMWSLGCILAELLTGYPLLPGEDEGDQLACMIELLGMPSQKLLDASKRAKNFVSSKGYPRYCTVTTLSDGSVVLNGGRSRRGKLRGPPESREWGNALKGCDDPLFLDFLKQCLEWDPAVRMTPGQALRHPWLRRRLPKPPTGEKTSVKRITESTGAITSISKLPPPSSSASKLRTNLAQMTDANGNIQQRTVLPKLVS

[3] = biological target: T2, Dual specificity tyrosine-phosphorylation-regulated kinase 2 (Homo sapiens); settings: at 10 µM
[4] = biological target: T3, Ephrin type-A receptor 1 (Homo sapiens) (UniProt P21709); settings: at 10 µM
T3 sequence (whole entry): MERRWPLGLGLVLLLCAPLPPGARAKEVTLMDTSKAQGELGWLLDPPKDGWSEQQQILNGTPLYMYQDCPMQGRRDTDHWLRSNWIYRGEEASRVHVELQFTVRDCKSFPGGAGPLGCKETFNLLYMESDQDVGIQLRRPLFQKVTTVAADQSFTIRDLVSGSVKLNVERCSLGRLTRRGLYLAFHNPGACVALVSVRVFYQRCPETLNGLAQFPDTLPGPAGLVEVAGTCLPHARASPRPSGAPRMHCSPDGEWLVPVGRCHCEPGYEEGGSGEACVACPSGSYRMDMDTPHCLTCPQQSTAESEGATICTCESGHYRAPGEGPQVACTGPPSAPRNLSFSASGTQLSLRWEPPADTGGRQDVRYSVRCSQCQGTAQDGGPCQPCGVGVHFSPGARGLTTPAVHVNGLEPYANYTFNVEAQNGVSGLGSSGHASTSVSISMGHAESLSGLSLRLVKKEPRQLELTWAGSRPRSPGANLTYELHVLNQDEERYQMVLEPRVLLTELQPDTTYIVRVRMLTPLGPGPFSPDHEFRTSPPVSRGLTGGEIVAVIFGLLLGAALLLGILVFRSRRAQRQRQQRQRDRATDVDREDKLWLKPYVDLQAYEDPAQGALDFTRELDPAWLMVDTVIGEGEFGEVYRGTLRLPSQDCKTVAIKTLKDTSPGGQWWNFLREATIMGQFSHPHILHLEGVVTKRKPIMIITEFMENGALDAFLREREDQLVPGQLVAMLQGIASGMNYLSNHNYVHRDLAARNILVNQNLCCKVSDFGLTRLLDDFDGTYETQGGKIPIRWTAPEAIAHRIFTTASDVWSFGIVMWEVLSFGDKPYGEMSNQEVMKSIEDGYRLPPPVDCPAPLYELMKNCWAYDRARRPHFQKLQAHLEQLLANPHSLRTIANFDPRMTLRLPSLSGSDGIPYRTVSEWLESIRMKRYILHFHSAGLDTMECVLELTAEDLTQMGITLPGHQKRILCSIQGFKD

[5] = biological target: Ephrin type-A receptor 2 (Homo sapiens) (UniProt P29317); settings: at 1 µM
Ephrin type-A receptor 2 (Homo sapiens), sequence (P29317 whole entry): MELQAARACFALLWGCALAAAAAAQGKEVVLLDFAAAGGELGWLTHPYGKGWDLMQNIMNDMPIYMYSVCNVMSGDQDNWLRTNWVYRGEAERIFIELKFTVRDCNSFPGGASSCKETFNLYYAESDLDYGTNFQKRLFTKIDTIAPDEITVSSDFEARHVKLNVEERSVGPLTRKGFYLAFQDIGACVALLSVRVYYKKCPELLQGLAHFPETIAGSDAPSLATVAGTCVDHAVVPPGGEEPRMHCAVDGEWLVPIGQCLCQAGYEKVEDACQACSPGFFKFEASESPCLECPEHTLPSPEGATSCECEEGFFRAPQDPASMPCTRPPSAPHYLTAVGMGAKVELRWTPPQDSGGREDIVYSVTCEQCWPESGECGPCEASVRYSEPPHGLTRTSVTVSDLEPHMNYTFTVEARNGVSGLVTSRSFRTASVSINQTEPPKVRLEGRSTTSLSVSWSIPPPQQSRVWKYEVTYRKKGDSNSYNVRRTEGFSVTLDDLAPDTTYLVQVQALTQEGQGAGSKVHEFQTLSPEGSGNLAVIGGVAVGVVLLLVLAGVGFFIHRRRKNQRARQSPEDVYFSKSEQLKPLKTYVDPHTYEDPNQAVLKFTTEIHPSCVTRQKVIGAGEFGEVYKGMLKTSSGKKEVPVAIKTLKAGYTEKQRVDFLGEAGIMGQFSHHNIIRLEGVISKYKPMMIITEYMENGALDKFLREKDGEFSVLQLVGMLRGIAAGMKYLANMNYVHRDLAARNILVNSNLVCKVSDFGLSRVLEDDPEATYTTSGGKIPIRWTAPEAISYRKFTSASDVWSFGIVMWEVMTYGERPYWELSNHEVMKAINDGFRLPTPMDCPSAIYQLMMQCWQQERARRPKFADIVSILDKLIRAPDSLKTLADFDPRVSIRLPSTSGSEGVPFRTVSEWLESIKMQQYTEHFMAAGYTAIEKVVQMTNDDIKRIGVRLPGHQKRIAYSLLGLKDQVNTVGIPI

[6] = biological target: Ephrin type-A receptor 2 (Homo sapiens) (UniProt P29317); settings: at 10 µM
[7] = biological target: T4, Ephrin type-A receptor 3 (Homo sapiens) (UniProt P29320); settings: at 1 µM
T4 sequence (whole entry): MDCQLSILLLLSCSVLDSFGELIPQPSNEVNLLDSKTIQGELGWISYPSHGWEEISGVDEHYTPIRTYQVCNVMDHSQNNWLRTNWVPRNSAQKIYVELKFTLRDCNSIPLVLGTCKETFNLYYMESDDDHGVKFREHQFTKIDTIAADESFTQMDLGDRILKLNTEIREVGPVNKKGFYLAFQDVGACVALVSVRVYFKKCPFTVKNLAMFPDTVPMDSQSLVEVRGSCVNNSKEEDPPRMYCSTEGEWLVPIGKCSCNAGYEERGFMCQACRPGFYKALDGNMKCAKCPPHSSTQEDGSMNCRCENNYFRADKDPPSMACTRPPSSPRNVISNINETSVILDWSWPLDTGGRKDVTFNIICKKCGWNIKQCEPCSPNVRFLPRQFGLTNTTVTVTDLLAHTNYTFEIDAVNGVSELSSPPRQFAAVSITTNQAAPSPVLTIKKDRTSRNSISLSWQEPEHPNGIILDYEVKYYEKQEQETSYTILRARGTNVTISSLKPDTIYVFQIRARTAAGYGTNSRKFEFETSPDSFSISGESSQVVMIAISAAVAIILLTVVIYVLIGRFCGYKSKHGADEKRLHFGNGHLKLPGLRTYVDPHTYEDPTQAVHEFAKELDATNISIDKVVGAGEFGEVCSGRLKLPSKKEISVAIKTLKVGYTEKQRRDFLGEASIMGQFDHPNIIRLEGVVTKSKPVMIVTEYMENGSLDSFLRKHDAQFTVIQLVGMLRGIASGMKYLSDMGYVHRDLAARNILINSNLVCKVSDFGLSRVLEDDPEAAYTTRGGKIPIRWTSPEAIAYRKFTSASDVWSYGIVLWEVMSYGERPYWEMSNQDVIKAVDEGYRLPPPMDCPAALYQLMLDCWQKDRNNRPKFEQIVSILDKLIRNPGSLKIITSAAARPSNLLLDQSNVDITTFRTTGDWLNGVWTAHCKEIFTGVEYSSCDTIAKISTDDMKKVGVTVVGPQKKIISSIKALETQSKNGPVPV

[8] = biological target: Ephrin type-A receptor 4 (Homo sapiens) (UniProt P54764); settings: at 1 µM
Ephrin type-A receptor 4 (Homo sapiens), sequence (P54764 whole entry): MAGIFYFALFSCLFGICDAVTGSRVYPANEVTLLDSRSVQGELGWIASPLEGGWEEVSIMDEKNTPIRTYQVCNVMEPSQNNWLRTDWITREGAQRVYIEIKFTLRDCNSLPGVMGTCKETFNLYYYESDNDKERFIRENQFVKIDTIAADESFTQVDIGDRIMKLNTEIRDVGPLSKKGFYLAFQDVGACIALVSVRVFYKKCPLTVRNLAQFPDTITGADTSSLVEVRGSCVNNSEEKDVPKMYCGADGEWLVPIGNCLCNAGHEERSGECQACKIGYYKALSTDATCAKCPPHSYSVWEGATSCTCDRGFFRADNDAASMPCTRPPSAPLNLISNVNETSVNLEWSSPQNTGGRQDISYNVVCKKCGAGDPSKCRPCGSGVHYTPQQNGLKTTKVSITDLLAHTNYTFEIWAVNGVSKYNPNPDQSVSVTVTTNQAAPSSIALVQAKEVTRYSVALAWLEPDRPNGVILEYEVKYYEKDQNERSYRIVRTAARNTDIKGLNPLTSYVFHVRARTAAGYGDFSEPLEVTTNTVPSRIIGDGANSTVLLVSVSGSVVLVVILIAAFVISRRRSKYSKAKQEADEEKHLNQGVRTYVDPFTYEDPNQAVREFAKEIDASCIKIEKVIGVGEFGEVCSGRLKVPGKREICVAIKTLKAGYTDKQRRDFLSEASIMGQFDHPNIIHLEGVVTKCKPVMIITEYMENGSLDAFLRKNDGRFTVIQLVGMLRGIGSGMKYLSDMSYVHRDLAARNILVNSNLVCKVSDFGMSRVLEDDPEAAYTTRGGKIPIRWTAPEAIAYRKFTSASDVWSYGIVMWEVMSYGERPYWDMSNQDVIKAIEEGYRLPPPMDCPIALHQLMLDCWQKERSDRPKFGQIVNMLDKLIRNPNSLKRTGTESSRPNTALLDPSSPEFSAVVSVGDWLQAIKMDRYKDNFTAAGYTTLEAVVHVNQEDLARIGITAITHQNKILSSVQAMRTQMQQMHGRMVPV

[9] = biological target: Ephrin type-A receptor 4 (Homo sapiens) (UniProt P54764); settings: at 10 µM
[10] = biological target: Ephrin type-A receptor 5 (Homo sapiens) (UniProt P54756); settings: at 1 µM
Ephrin type-A receptor 5 (Homo sapiens), sequence (P54756 whole entry): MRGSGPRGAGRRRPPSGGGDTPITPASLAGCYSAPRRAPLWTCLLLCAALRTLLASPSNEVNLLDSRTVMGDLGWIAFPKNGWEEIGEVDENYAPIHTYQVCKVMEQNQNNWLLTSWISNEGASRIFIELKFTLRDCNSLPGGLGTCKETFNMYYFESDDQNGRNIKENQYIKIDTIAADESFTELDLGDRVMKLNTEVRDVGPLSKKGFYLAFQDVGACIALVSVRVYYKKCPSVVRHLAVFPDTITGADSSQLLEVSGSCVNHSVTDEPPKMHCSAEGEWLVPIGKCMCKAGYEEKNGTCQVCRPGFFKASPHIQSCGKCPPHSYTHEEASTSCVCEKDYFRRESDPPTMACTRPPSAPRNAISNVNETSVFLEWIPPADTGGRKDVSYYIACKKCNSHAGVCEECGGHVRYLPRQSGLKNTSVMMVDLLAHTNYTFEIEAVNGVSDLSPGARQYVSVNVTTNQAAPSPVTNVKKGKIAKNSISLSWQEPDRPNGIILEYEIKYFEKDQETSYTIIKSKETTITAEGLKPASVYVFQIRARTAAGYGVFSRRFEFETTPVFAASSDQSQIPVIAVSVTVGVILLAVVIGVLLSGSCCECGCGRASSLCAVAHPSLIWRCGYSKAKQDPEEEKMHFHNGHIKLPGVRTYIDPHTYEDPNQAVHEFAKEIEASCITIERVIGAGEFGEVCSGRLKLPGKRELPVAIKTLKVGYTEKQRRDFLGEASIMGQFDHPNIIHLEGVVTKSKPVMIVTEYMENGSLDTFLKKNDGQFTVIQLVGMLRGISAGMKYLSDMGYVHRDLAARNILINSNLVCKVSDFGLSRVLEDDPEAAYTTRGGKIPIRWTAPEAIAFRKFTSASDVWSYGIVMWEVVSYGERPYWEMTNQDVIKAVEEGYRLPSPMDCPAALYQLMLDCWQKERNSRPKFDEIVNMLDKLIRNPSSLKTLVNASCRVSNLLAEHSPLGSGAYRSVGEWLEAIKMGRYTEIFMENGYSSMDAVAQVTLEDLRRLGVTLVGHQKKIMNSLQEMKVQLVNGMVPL

[11] = biological target: T5, Ephrin type-A receptor 8 (Homo sapiens) (UniProt P29322); settings: at 10 µM
T5 sequence (whole entry): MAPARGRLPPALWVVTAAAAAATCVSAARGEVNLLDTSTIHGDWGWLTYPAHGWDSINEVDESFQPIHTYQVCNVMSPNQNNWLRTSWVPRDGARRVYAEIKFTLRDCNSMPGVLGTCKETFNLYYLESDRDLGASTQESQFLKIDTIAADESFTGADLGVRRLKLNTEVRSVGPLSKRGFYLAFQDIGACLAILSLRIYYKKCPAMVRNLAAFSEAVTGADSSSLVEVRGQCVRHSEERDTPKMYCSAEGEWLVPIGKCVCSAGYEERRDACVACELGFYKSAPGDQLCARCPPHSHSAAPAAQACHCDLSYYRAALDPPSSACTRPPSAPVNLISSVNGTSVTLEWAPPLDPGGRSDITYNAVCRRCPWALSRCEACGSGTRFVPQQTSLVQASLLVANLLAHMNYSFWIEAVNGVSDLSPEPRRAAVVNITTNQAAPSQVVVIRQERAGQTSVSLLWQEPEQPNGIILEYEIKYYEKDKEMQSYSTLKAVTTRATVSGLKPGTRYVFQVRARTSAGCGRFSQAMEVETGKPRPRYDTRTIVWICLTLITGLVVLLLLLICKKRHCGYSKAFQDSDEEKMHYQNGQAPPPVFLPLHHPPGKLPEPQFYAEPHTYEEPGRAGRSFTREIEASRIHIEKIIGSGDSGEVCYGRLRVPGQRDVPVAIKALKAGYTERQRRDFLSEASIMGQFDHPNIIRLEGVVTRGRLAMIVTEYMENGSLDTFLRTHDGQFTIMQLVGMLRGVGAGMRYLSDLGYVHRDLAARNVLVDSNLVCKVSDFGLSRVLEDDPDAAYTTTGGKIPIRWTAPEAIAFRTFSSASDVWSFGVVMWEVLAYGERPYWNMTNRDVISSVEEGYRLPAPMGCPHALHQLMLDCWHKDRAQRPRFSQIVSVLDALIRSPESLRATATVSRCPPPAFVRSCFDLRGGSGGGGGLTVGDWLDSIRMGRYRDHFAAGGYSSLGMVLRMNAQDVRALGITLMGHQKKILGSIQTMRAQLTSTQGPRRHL

[12] = biological target: T6, Ephrin type-B receptor 1 (Homo sapiens) (UniProt P54762); settings: at 1 µM
T6 sequence (whole entry): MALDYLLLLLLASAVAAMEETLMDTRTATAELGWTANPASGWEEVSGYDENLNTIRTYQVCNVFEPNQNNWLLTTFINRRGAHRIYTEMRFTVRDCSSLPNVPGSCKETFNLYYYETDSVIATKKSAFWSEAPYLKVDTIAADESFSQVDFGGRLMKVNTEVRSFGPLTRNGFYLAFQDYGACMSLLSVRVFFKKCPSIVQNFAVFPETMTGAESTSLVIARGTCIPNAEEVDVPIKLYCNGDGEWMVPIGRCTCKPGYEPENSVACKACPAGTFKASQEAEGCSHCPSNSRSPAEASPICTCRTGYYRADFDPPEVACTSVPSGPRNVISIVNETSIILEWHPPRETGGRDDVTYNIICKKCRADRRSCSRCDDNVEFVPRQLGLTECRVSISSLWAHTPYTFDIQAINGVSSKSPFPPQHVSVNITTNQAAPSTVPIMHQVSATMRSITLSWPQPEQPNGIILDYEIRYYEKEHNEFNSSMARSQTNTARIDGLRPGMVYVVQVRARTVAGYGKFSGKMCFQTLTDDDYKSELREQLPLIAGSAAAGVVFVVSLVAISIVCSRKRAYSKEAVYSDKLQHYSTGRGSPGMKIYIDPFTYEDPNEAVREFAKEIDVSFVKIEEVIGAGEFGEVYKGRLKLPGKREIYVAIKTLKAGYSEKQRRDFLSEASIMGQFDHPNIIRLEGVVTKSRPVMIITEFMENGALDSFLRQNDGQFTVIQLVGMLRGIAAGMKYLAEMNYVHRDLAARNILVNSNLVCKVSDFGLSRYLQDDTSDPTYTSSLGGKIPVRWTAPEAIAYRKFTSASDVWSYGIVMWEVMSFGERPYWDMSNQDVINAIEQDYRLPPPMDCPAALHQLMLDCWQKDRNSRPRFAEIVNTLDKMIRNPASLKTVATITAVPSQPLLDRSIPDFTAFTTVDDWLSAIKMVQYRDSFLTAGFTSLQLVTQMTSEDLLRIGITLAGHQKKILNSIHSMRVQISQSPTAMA

[13] = biological target: T3, Ephrin type-A receptor 1 (Homo sapiens); settings: at 1 µM
[14] = biological target: T4, Ephrin type-A receptor 3 (Homo sapiens); settings: at 10 µM
[15] = biological target: Ephrin type-A receptor 5 (Homo sapiens) (UniProt P54756); settings: at 10 µM
[16] = biological target: Ephrin type-A receptor 7 (Homo sapiens) (UniProt Q15375); settings: at 1 µM
Ephrin type-A receptor 7 (Homo sapiens), sequence (Q15375 28-998 limits assumed): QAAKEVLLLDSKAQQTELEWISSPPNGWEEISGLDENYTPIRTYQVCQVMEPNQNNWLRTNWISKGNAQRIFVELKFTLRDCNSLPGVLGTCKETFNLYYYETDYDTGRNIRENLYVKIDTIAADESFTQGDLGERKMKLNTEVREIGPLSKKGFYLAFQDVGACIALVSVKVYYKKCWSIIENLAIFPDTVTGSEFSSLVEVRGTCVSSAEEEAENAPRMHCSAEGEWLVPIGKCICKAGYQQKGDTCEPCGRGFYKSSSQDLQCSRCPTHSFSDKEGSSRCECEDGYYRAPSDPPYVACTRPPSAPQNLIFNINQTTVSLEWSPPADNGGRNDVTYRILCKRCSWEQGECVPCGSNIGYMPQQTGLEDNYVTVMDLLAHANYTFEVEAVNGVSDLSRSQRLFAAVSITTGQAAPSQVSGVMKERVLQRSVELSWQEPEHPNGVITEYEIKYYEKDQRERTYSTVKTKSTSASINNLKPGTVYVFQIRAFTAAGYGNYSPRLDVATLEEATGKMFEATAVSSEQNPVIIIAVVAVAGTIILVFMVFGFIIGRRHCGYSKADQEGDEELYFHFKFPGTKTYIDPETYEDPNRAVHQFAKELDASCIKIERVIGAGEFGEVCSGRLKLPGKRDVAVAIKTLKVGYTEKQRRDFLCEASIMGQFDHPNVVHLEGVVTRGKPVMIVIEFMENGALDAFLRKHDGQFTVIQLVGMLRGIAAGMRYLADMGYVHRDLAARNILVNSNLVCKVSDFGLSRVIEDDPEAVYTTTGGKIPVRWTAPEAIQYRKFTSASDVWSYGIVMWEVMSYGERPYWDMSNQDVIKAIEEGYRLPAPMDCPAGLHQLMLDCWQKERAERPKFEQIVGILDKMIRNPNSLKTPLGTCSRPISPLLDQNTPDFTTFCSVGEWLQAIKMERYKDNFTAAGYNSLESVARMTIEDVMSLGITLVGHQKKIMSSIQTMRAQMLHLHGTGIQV

[17] = biological target: Ephrin type-A receptor 7 (Homo sapiens) (UniProt Q15375); settings: at 10 µM
[18] = biological target: T5, Ephrin type-A receptor 8 (Homo sapiens); settings: at 1 µM

Structure (SMILES)	residual activity [1] [%]	residual activity [2] [%]	residual activity [3] [%]	residual activity [4] [%]	residual activity [5] [%]	residual activity [6] [%]	residual activity [7] [%]	residual activity [8] [%]	residual activity [9] [%]	residual activity [10] [%]	residual activity [11] [%]	residual activity [12] [%]	residual activity [13] [%]	residual activity [14] [%]	residual activity [15] [%]	residual activity [16] [%]	residual activity [17] [%]	residual activity [18] [%]
O=C1Nc2ccc(Br)cc2/C1=C\c1cc2c([nH]1)CCCC2	40	97	99	105	112	97	108	106	103	110	101	101						
CN(C)c1ccc(/C=C2\C(=O)Nc3ccccc32)cc1	6	98	98	102	123	107	99	115	109	108	98	100	100	100	112	104	89	102
CC#CC(=O)Nc1cc2c(Nc3ccc(F)c(Cl)c3)ncnc2cn1	105	102	93	105	100	101	113	118	91	102	93	96	102	92	97	96	91	104
CNc1cc2c(Nc3cccc(Br)c3)ncnc2cn1	11	90	86	59	94	75	93	105	95	103	69	93	72	78	92	90	54	98
COc1ccc(C(=O)Nc2sc3c(c2C(N)=O)CCCC3)cc1OC	111	98	90	111	109	107	110	112	95	94	85	83	92	89	108	92	87	107
